Activity calls are given as the source filed them.

Our source for the z-score values is PubChem BioAssay.

Experiment [1] is described as follows: compound effects on lung adenocarcinoma cell viability – A549, calcein-AM fluorescence, 48 h, basal, profiling panel (AID 1162). The settings on record: higher = more signal.
A short description of experiment [2]: compound effects on differentiated 3T3-L1 adipocyte viability – cell-based, 3T3-L1 adipocytes, calcein-AM fluorescence, 48 h, basal, profiling panel (AID 1163). The settings on record: 3T3-L1 adipocytes viability, higher = more signal.
A short description of experiment [3]: compound effects on hepatocellular carcinoma cell viability – HepG2, calcein-AM fluorescence, 48 h, basal, profiling panel (AID 1164). As to conditions: higher = more signal.
Experiment [4] in a line: compound effects on multiple myeloma cell viability – MM1S, calcein-AM fluorescence, 48 h, basal, profiling panel (AID 1165).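 Note: viability of MM1S multiple myeloma cells under basal unstimulated conditions.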 The settings on record: higher = more signal.
Experiment [5] in a line: calcein-AM signal in unstimulated myeloma cells – cell-based, calcein-AM fluorescence, 48 h, PK04 Diversity Set, profiling panel (AID 1166).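 Note: cells grown under basal conditions without added stimulus.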 As to conditions: RPMI8226 myeloma viability, higher = more signal.
Experiment [6] in a line: JC-1 mitochondrial signal, unstimulated HepG2 cells – cell-based, JC-1 fluorescence, 24 h, 100 nL compound, profiling panel (AID 1167). The settings on record: HepG2 mitochondrial potential, higher = more signal.
Experiment [7] can be described thus: JC-1 mitochondrial signal, unstimulated adipocytes – cell-based, JC-1 fluorescence, 3T3-L1 adipocytes, 24 h, 100 nL compound, profiling panel (AID 1168). As to conditions: JC-1 mitochondrial fluorescence, higher = more signal, called active from +8 up or from −8 down.
Experiment [8] can be described thus: JC-1 mitochondrial signal, unstimulated myeloma cells – cell-based, JC-1 fluorescence, RPMI8226, 24 h, 100 nL compound, profiling panel (AID 1169). The settings on record: JC-1 mitochondrial potential fluorescence, higher = more signal.
Experiment [9] is described as follows: JC-1 mitochondrial signal, unstimulated MM1S myeloma – cell-based, JC-1 fluorescence, 24 h, 100 nL compound, profiling panel (AID 1170). As to conditions: MM1S mitochondrial potential, higher = more signal.
Experiment [10] in a line: resazurin metabolic signal in A549 cells – cell-based, resazurin fluorescence, 24 h, PK04 Diversity Set, profiling panel (AID 1171). The settings on record: A549 viability, higher = more signal, called active from +8 up or from −8 down. A general note: The colour change of resazurin is a common sign of viable cells or microbes.
Note: test concentration not given here.

On to `CC(=O)OC[C@H]1O[C@H](CCON=C(C)CCN2CCc3nc(-c4ccccc4)c(-c4ccccc4)cc3C2)C=C[C@@H]1OC(C)=O`, for which the z-score in experiment [1] was 0.396; in experiment [2] it was 0.235; in experiment [3], 0.2; in [4], -2.16; in [5], 0.091; in experiment [6] it was -0.273. Moreover, the z-score in [7] is -1.4 (inactive); in experiment [8], 0.168; in experiment [9], -0.594; in experiment [10], 0.783 (inactive).

Take `CCCCC(=C=CC[C@H](O)c1ccccc1OCCO)C[C@H](O)COCc1ccccc1`: the z-score in [1] is 0.395; in [2] it was 0.0907; in experiment [3], 0.514; in experiment [4] it was -2.92; in [5] it was -1.29; in experiment [6] it was -0.0498. Further, the z-score in [7] is -0.643 (inactive); in experiment [8] it was -0.621; in experiment [9], -0.611; in [10] it was 0.189 (inactive).

As for `Cc1ccc(F)cc1S(=O)(=O)N[C@@H]1CCN(Cc2ccc(CC(C)C)cc2)C1`, the z-score in [1] is -0.815; in experiment [2] it was -0.537; in experiment [3] it was -1.8; in experiment [4], -3.34; in experiment [5], -3.56; in experiment [6], -1.08. Also, the z-score was -0.545 (inactive) in [7], -1.14 in experiment [8], -2.19 in experiment [9] and 0.0665 (inactive) in [10].

In the case of `CC(C)(C)N1C(=O)[C@H]2[C@H]3[C@H](O)[C@H](O)CC(=NO[C@@H]4O[C@H](CO)[C@@H](O)[C@H](O)[C@H]4O)[C@@H]3CC[C@H]2C1=O`, the z-score was -0.504 in [1]; 0.346 in experiment [2]; 0.302 in experiment [3]; -0.739 in experiment [4]; -0.666 in experiment [5]; -2.11 in [6]. Besides, the z-score is -0.404 (inactive) in experiment [7], -0.018 in experiment [8], -1.03 in experiment [9] and -0.461 (inactive) in [10].

In the case of `COC(=O)[C@@H]1N=C(c2ccc(OCCCO)cc2)O[C@@H]1c1ccccc1N=[N+]=[N-]`, the z-score in [1] was 0.377; in experiment [2], 0.557; in experiment [3], 0.134; in experiment [4], -1.58; in [5] it was -1.56; in experiment [6] it was -0.682. Besides, the z-score in [7] was 0.761 (inactive); in [8] it was -0.287; in [9], -0.218; in experiment [10], 0.4 (inactive).

Consider `COc1cccc([C@@H]2Oc3ccc(Br)cc3C(=O)[C@H]2O)c1`, for which the z-score is 1.31 in experiment [1]; -0.397 in experiment [2]; -1.24 in experiment [3]; -3.44 in experiment [4]; -1.73 in [5]; -3.15 in experiment [6]. Besides, the z-score was -0.584 (inactive) in [7], -0.0726 in experiment [8], -1.31 in experiment [9] and -0.269 (inactive) in experiment [10].

For `CCN1C(=O)[C@H]2[C@H]3[C@H](O)[C@H](O)CC(=NOCc4ccccc4)[C@@H]3CC[C@H]2C1=O`, the z-score in experiment [1] was 0.391; in experiment [2] it was 0.817; in [3], 1.43; in [4] it was 0.565; in experiment [5], -0.714; in experiment [6], 0.402. The z-score in experiment [7] is 0.752 (inactive); in experiment [8], -0.0637; in [9], -0.758; in experiment [10], -0.725 (inactive).

`CC(C)(C)N1CC=CC23O[C@@H]4C=CCCOC(=O)C4[C@H]2C(=O)N(CCCCCO)[C@@H]3C1=O` (stereo not given in full): the z-score was -0.415 in [1]; 0.231 in experiment [2]; 2.16 in experiment [3]; 1.87 in experiment [4]; 0.227 in experiment [5]; 0.705 in [6]. Further, the z-score was 0.18 (inactive) in experiment [7], 0.117 in experiment [8], -0.29 in [9] and 0.0951 (inactive) in experiment [10].

For `COC(=O)CC=C[C@@H](C)[C@@H](C=NO[C@H](C)c1cn([C@@H]2COC[C@H]2O)nn1)OC`, the z-score in experiment [1] is 0.947; in experiment [2], -0.0678; in experiment [3], 0.185; in experiment [4] it was 0.415; in [5], -0.507; in [6], 1.2. In addition, the z-score in experiment [7] was -0.39 (inactive); in experiment [8] it was 0.146; in experiment [9], -0.469; in experiment [10], -0.567 (inactive).

For `CC(=O)OC[C@H]1O[C@H](CCON=C[C@@H](C)[C@H](OCc2ccccc2)C(C)C)C=C[C@@H]1OC(C)=O`, the z-score in [1] is -0.606; in experiment [2] it was -0.52; in experiment [3], -0.737; in experiment [4], -0.09; in experiment [5], -0.5; in [6], -1.26. For the same molecule, the z-score in [7] was -0.801 (inactive); in experiment [8] it was -0.0185; in [9], 0.0314; in experiment [10], 0.0793 (inactive).

As for `COC(=O)[C@@]1(Cc2ccccc2)[C@H]2c3cc(C(=O)N4CCCC4)n(Cc4ccccn4)c3C[C@H]2CN1C(=O)c1ccccc1`, the z-score in [1] was -0.935; in experiment [2], 1.91; in experiment [3], -0.924; in [4] it was -0.0789; in experiment [5] it was -1.72; in experiment [6], 1.06. The z-score in [7] was 0.339 (inactive); in experiment [8], -0.16; in experiment [9] it was 0.333; in experiment [10], -1.53 (inactive).

As for `Cc1ccc(S(=O)(=O)N[C@@H]2COC(=O)[C@H](C)COC(=O)CC=C[C@H]2C)cc1`, the z-score in [1] is 0.449; in experiment [2] it was 0.518; in [3], 0.53; in experiment [4], 0.228; in experiment [5], 0.274; in [6], 0.539. Also, the z-score in experiment [7] is -0.0933 (inactive); in experiment [8], 1.06; in experiment [9], 0.34; in experiment [10], 0.317 (inactive).

Take `O=C1[C@H]2[C@H]3[C@H](O)[C@H](O)CC(=NOC[C@@H](O)COCc4ccco4)[C@H]3CC[C@H]2C(=O)N1Cc1ccc2c(c1)OCO2`: the z-score in experiment [1] was -0.259; in experiment [2] it was -0.672; in experiment [3], -1.05; in experiment [4] it was -0.642; in [5], -0.334; in experiment [6], -0.41. For the same molecule, the z-score was -0.339 (inactive) in experiment [7], -0.149 in experiment [8], -0.635 in experiment [9] and -0.138 (inactive) in [10].

For `CCOC(=O)CCN1C(=O)[C@H]2[C@H]3[C@H](O)[C@H](O)CC(=NOC[C@@H](O)COCc4ccco4)[C@@H]3CC[C@H]2C1=O`, the z-score in [1] was 0.14; in [2], 0.171; in experiment [3], -0.324; in [4], 0.366; in experiment [5], 0.557; in [6], -0.906. For the same molecule, the z-score in experiment [7] was -0.125 (inactive); in [8], -0.393; in [9], -0.49; in experiment [10], -0.397 (inactive).
